The values that follow come from the supplement of paper PMC6555819.

The first assay concerns RARg:RXRa (NR concentration 270 nM, RXRa partner concentration 90 nM). As to the kind of experiment: PBM binding z-score (relative to random genomic background probes); higher = stronger binding; sequences stand for … in GC…GCGATTGACAGCGTAGAATGAAGG
In outline: (§1)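 Binding buffer was PBS pH 7.4 with 2% milk, 0.02% Triton X-100, 1 mM DTT, 0.2 mg/mL BSA and 0.4 mg/ml salmon testes DNA. In it, ligand-free nuclear receptor dimers were incubated 1 h on custom Agilent 4×180K protein-binding microarrays carrying double-stranded probes. Antibodies against each partner (one per run) detected binding, and z-scores were calculated against random background probes after regression normalization of scanned fluorescence.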
As for CCTCGGAGGACATAAGGTCAGAGCTGTCCGCTTT, the PBM binding z-score came to 3.93.

The sequence CGTCAAAGTTCAAGGTAAGGTAACAGAAAGCAGC gave a PBM binding z-score of 5.71.

TTACCAAGGTGAAGGTCGTTGTTCCCTCTGTAGA returned a PBM binding z-score of 1.36.

CAGCCTAGGTCAGGGCCAGTTTAGGAGGAACGTT displayed a PBM binding z-score of 3.06.

Sequence ATGTCTAGGTAACAAGTTCAGTGAAAGAGAGGAC returned a PBM binding z-score of 1.29.

Sequence GGAACGAGGGAATTCGAGTTGATAGCATGGCGAT had a PBM binding z-score of -0.376.

On to CCTCGGAGGACAACAGGCGGTCAGAGCTGCCAGA, for which the PBM binding z-score is 1.07.

Sequence CCTCGCAGGACAGAAGGTCAGAGCTGTCCGCTTT yielded a PBM binding z-score of 2.74.

As to GCTATTAGTTGAAAGGGCAAGCGAATGATTCTCG, the PBM binding z-score was 1.06.

Regarding CCTAGCAGGCCAGGGTCACTCAAGCATTTCGCTT, the PBM binding z-score worked out at 3.21.

CGTCCTAGGTCAATGCTAGGTCAGTGAAAGCATT yielded a PBM binding z-score of 6.16.

The sequence CCTACAGGGTCAGCTAGGCCAGAGTAGGGACGGC returned a PBM binding z-score of 4.32.

As to TGAATGAGGTTATAAGATCATGGAACGTTGCAAA, the PBM binding z-score amounted to 1.76.

For CCTTACGGGTCAAGGTTATAGCACGGGTGGTACG, the PBM binding z-score is 5.

Regarding ACAGACATGTGAGTGAAGGTAACTCAGCTGGACG, the PBM binding z-score worked out at 0.0591.

In the case of TCTTGTAGATCAACAGGAAGTTAAGAAAGATCGA, the PBM binding z-score is -0.328.

Consider TCACGGAGGACACGAAGGTCAGAGCTTTCCAGAG, for which the PBM binding z-score is 3.41.

With GCTAGTTGGTCAGTAAAAGGTTACACACCGGTCG, the PBM binding z-score was 2.11.

For the next assay, the system named is RARg homodimer (NR concentration 270 nM). The assay is described as above. In outline: as §1
GATACAGGGTCAGCTAGAGTCCAGAGTATGGAAA gave a PBM binding z-score of 4.41.

Regarding AGGATGAGGTTAAGATCAGGGAAACAGAATACAT, the PBM binding z-score is 1.71.

CCGAGTAGGTTATGGGGCATTCGGGCAACGGTGA: the PBM binding z-score is 0.653.

The sequence TCATAAAGGTAAACAGGTGAAAGTCCGTAAGTTA gave a PBM binding z-score of 0.882.

ACAGACAGGGGAGTGAAGGTAACTCAGCTGGACG displayed a PBM binding z-score of 0.208.

CATACAGGGTCAGCTAGGCGAGAGTAGGGACGGC: the PBM binding z-score was found to be 4.53.

For GCGACTGGGGCAAATCAGGTTACCATAAGGTTGG, the PBM binding z-score is 0.619.

Regarding ACTAGCAGGCCAAGTTTGGTTCACTCAAACAAAG, the PBM binding z-score was determined as 0.218.

As for CCTAGTTTGTCAAGGTCACACACGCTATAGGTAC, the PBM binding z-score was found to be 4.58.

Take CCTACTGGGCCAAAAGTCATTGATTCCAATGCTC: the PBM binding z-score came to 0.053.

Take TCTAGTTGGGCAAAGGTCACACACTCGAAATGCG: the PBM binding z-score turned out to be 5.87.

Consider TCTCGGAGGACACGAAGCTCAGAGCTTTCCAGAG, for which the PBM binding z-score came to 0.869.

Take ATCTCTAGGTAACCAAGTTCAATGAATGCCGAAC: the PBM binding z-score stood at 1.08.

With ACTATTAGTTGACTTAGTGCAACCGATACGACGC, the PBM binding z-score amounted to 0.65.

Consider CTCGACAGGTCGTGCTCAGGTGAGTATACCAAAC, for which the PBM binding z-score came out at 1.33.

The sequence TCTTGTAAATCAGCAGGTTAAGAAAGCTGGCCAA showed a PBM binding z-score of -0.347.

CCGACTGGGGCAGAAAGGTTAACATACCATCCGG came in with a PBM binding z-score of 1.84.

For CCTACTGGGCCATTCAGAGGTCTTTGATCATATG, the PBM binding z-score was 0.17.

Turning to CCTCGGAGGACCACAGGAGGTCAGAGCTGCCAGA, the PBM binding z-score was 2.01.

For ATCTCTAGGTAAAGAGAGTTCAGTGAATGCAAAT, the PBM binding z-score turned out to be 1.18.

Sequence TCTTGGAGATCAACAGGAGGTTAAGAAAGATCGA displayed a PBM binding z-score of 0.145.

CCTCGGAGGAAAGAAGGTCAGAGCTGTCCGCTTT displayed a PBM binding z-score of 1.67.

With CCTCGGAGGACATAAGGTCAGAGCTGTCCGCTTT, the PBM binding z-score was 3.55.

Turning to CGTCAAAGTTCAAGGTAAGGTAACAGAAAGCAGC, the PBM binding z-score turned out to be 5.4.

For the sequence TTACCAAGGTGAAGGTCGTTGTTCCCTCTGTAGA, the PBM binding z-score amounted to 1.24.

In turn, CAGCCTAGGTCAGGGCCAGTTTAGGAGGAACGTT yielded a PBM binding z-score of 3.48.

With ATGTCTAGGTAACAAGTTCAGTGAAAGAGAGGAC, the PBM binding z-score was found to be 1.35.

On to GGAACGAGGGAATTCGAGTTGATAGCATGGCGAT, for which the PBM binding z-score was -0.201.

For the sequence CCTCGGAGGACAACAGGCGGTCAGAGCTGCCAGA, the PBM binding z-score was 1.63.

In turn, CCTCGCAGGACAGAAGGTCAGAGCTGTCCGCTTT had a PBM binding z-score of 2.61.

With GCTATTAGTTGAAAGGGCAAGCGAATGATTCTCG, the PBM binding z-score was 1.04.

CCTAGCAGGCCAGGGTCACTCAAGCATTTCGCTT yielded a PBM binding z-score of 2.84.

Sequence CGTCCTAGGTCAATGCTAGGTCAGTGAAAGCATT displayed a PBM binding z-score of 5.14.

Take CCTACAGGGTCAGCTAGGCCAGAGTAGGGACGGC: the PBM binding z-score was 4.38.

In turn, TGAATGAGGTTATAAGATCATGGAACGTTGCAAA had a PBM binding z-score of 0.935.

CCTTACGGGTCAAGGTTATAGCACGGGTGGTACG registered a PBM binding z-score of 5.02.

In turn, ACAGACATGTGAGTGAAGGTAACTCAGCTGGACG yielded a PBM binding z-score of 0.117.

For the sequence TCTTGTAGATCAACAGGAAGTTAAGAAAGATCGA, the PBM binding z-score was -0.339.

The sequence TCACGGAGGACACGAAGGTCAGAGCTTTCCAGAG came in with a PBM binding z-score of 3.86.

GCTAGTTGGTCAGTAAAAGGTTACACACCGGTCG had a PBM binding z-score of 1.34.

Another assay concerns RXRa DBDmut IVT, anti-RXR (DBD mutation: RXRa K156A/R161A, NR concentration 90 nM). The description is as above. Summed up: as §1
On to GATACAGGGTCAGCTAGAGTCCAGAGTATGGAAA, for which the PBM binding z-score came out at 1.39.

AGGATGAGGTTAAGATCAGGGAAACAGAATACAT gave a PBM binding z-score of 0.731.

For the sequence CCGAGTAGGTTATGGGGCATTCGGGCAACGGTGA, the PBM binding z-score is -0.483.

Take TCATAAAGGTAAACAGGTGAAAGTCCGTAAGTTA: the PBM binding z-score came to 1.53.

The sequence ACAGACAGGGGAGTGAAGGTAACTCAGCTGGACG yielded a PBM binding z-score of -0.277.

As to CATACAGGGTCAGCTAGGCGAGAGTAGGGACGGC, the PBM binding z-score is 1.72.

In turn, GCGACTGGGGCAAATCAGGTTACCATAAGGTTGG gave a PBM binding z-score of -0.00232.

ACTAGCAGGCCAAGTTTGGTTCACTCAAACAAAG displayed a PBM binding z-score of 0.0733.

For the sequence CCTAGTTTGTCAAGGTCACACACGCTATAGGTAC, the PBM binding z-score amounted to 2.88.

The sequence CCTACTGGGCCAAAAGTCATTGATTCCAATGCTC had a PBM binding z-score of 0.0698.

In turn, TCTAGTTGGGCAAAGGTCACACACTCGAAATGCG displayed a PBM binding z-score of 1.44.

In turn, TCTCGGAGGACACGAAGCTCAGAGCTTTCCAGAG showed a PBM binding z-score of 0.583.

Sequence ATCTCTAGGTAACCAAGTTCAATGAATGCCGAAC yielded a PBM binding z-score of 1.64.

In turn, ACTATTAGTTGACTTAGTGCAACCGATACGACGC yielded a PBM binding z-score of 0.565.

CTCGACAGGTCGTGCTCAGGTGAGTATACCAAAC: the PBM binding z-score turned out to be 0.53.

With TCTTGTAAATCAGCAGGTTAAGAAAGCTGGCCAA, the PBM binding z-score turned out to be 0.924.

CCGACTGGGGCAGAAAGGTTAACATACCATCCGG came in with a PBM binding z-score of -0.366.

Sequence CCTACTGGGCCATTCAGAGGTCTTTGATCATATG came in with a PBM binding z-score of -0.165.

In turn, CCTCGGAGGACCACAGGAGGTCAGAGCTGCCAGA displayed a PBM binding z-score of -0.446.

With ATCTCTAGGTAAAGAGAGTTCAGTGAATGCAAAT, the PBM binding z-score was 1.12.

Turning to TCTTGGAGATCAACAGGAGGTTAAGAAAGATCGA, the PBM binding z-score came out at 0.185.

CCTCGGAGGAAAGAAGGTCAGAGCTGTCCGCTTT displayed a PBM binding z-score of 0.0436.

CCTCGGAGGACATAAGGTCAGAGCTGTCCGCTTT: the PBM binding z-score worked out at 0.965.

Turning to CGTCAAAGTTCAAGGTAAGGTAACAGAAAGCAGC, the PBM binding z-score came to 4.12.

In turn, TTACCAAGGTGAAGGTCGTTGTTCCCTCTGTAGA came in with a PBM binding z-score of 0.33.

Consider CAGCCTAGGTCAGGGCCAGTTTAGGAGGAACGTT, for which the PBM binding z-score was 0.133.

In turn, ATGTCTAGGTAACAAGTTCAGTGAAAGAGAGGAC had a PBM binding z-score of 0.903.

Sequence GGAACGAGGGAATTCGAGTTGATAGCATGGCGAT registered a PBM binding z-score of -0.589.

CCTCGGAGGACAACAGGCGGTCAGAGCTGCCAGA came in with a PBM binding z-score of -0.164.

In turn, CCTCGCAGGACAGAAGGTCAGAGCTGTCCGCTTT came in with a PBM binding z-score of 0.371.

GCTATTAGTTGAAAGGGCAAGCGAATGATTCTCG had a PBM binding z-score of 0.747.

Consider CCTAGCAGGCCAGGGTCACTCAAGCATTTCGCTT, for which the PBM binding z-score came out at 0.493.

Take CGTCCTAGGTCAATGCTAGGTCAGTGAAAGCATT: the PBM binding z-score is 1.83.

CCTACAGGGTCAGCTAGGCCAGAGTAGGGACGGC returned a PBM binding z-score of 1.01.

In turn, TGAATGAGGTTATAAGATCATGGAACGTTGCAAA displayed a PBM binding z-score of 0.832.

CCTTACGGGTCAAGGTTATAGCACGGGTGGTACG: the PBM binding z-score was 0.875.

Sequence ACAGACATGTGAGTGAAGGTAACTCAGCTGGACG showed a PBM binding z-score of -0.191.

Regarding TCTTGTAGATCAACAGGAAGTTAAGAAAGATCGA, the PBM binding z-score was 0.508.

With TCACGGAGGACACGAAGGTCAGAGCTTTCCAGAG, the PBM binding z-score was 0.991.

Regarding GCTAGTTGGTCAGTAAAAGGTTACACACCGGTCG, the PBM binding z-score came to 0.00211.
